According to the supplement of paper PMC8728848:
This is one part of a sample in which the strongest signals are shown more often than they occur.

Legend:
Experiment in all cases: glycan array binding signal (z-score within array); higher = stronger binding
Conditions in all cases: glycan notation: IUPAC condensed, linker removed
[1] = target: Fuc(a1-2)Gal(b1-3)GlcNAc(b1-2)Man(a1-3)[Fuc(a1-2)Gal(b1-3)GlcNAc(b1-2)Man(a1-6)]Man(b1-4)GlcNAc(b1-4)[Fuc(a1-6)]GlcNAc
In short: (§1)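 Columns mapping to the same glycan were averaged after glycan names were converted to IUPAC-condensed notation. The data come from 3228 arrays in the Consortium for Functional Glycomics database, limited to those with an available protein sequence. Binding is reported as a within-array Z-score averaged across arrays of one protein sequence and across linkers.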

[2] = target: Fuc(a1-2)Gal(b1-3)GlcNAc(b1-3)[Gal(b1-4)GlcNAc(b1-6)]Gal(b1-4)Glc
In short: as §1

[3] = target: Fuc(a1-2)[Gal(a1-3)]Gal(b1-4)GlcNAc(b1-3)[Fuc(a1-2)[Gal(a1-3)]Gal(b1-4)GlcNAc(b1-6)]GalNAc
In short: as §1

[4] = target: Fuc(a1-2)[GalNAc(a1-3)]Gal(b1-3)GlcNAc(b1-3)GalNAc
In short: as §1

[5] = target: Fuc(a1-2)[GalNAc(a1-3)]Gal(b1-4)GlcNAc(b1-3)Gal(b1-4)GlcNAc(b1-3)Gal(b1-4)GlcNAc
In short: as §1

[6] = target: Fuc(a1-3)[Gal(b1-4)]GlcNAc(b1-2)Man
In short: as §1

Fuc(a1-4)GlcNAc = target: Fuc(a1-4)GlcNAc
In short: as §1

[7] = target: Gal(a1-3)[Gal(a1-4)]Gal(b1-4)GlcNAc
In short: as §1

Gal(a1-4)Gal(b1-4)GlcNAc = target: Gal(a1-4)Gal(b1-4)GlcNAc
In short: as §1

Gal(a1-6)Glc = target: Gal(a1-6)Glc
In short: as §1

Gal(b1-2)Gal = target: Gal(b1-2)Gal
In short: as §1

Gal(b1-3)GlcNAc = target: Gal(b1-3)GlcNAc
In short: as §1

[8] = target: Gal(b1-3)GlcNAc(a1-3)Gal(b1-4)GlcNAc
In short: as §1

Gal(b1-3)GlcNAc(b1-2)Man = target: Gal(b1-3)GlcNAc(b1-2)Man
In short: as §1

[9] = target: Gal(b1-3)GlcNAc(b1-3)Gal(b1-4)Glc
In short: as §1

[10] = target: Gal(b1-3)GlcNAc(b1-3)GalNAc
In short: as §1

[11] = target: Gal(b1-4)GlcNAc(b1-2)[Gal(b1-4)GlcNAc(b1-6)]Man(a1-6)[GlcNAc(b1-4)][Gal(b1-4)GlcNAc(b1-2)Man(a1-3)]Man(b1-4)GlcNAc(b1-4)GlcNAc
In short: as §1

[12] = target: Gal(b1-4)GlcNAc(b1-3)Gal(b1-4)GlcNAc(b1-3)Gal(b1-4)GlcNAc(b1-2)Man(a1-3)[Gal(b1-4)GlcNAc(b1-3)Gal(b1-4)GlcNAc(b1-3)Gal(b1-4)GlcNAc(b1-2)Man(a1-6)]Man(b1-4)GlcNAc(b1-4)[Fuc(a1-6)]GlcNAc
In short: as §1

[13] = target: Gal(b1-4)GlcNAc(b1-3)Gal(b1-4)GlcNAc(b1-3)Gal(b1-4)GlcNAc(b1-3)Gal(b1-4)GlcNAc(b1-3)Gal(b1-4)GlcNAc(b1-2)[Gal(b1-4)GlcNAc(b1-3)Gal(b1-4)GlcNAc(b1-3)Gal(b1-4)GlcNAc(b1-3)Gal(b1-4)GlcNAc(b1-3)Gal(b1-4)GlcNAc(b1-6)]Man(a1-6)[Gal(b1-4)GlcNAc(b1-3)Gal(b1-4)GlcNAc(b1-3)Gal(b1-4)GlcNAc(b1-3)Gal(b1-4)GlcNAc(b1-3)Gal(b1-4)GlcNAc(b1-2)Man(a1-3)]Man(b1-4)GlcNAc(b1-4)[Fuc(a1-6)]GlcNAc
In short: as §1

Gal3S(b1-3)GalNAc = target: Gal3S(b1-3)GalNAc
In short: as §1

Gal3S(b1-4)Glc = target: Gal3S(b1-4)Glc
In short: as §1

Gal3S4S(b1-4)GlcNAc = target: Gal3S4S(b1-4)GlcNAc
In short: as §1

GalNAc(a1-3)GalNAc = target: GalNAc(a1-3)GalNAc
In short: as §1

GalNAc(b1-4)GlcNAc = target: GalNAc(b1-4)GlcNAc
In short: as §1

[14] = target: GalNAc(b1-4)GlcNAc(b1-2)Man(a1-3)[GalNAc(b1-4)GlcNAc(b1-2)Man(a1-6)]Man(b1-4)GlcNAc(b1-4)GlcNAc
In short: as §1

GlcA(b1-3)GlcNAc = target: GlcA(b1-3)GlcNAc
In short: as §1

[15] = target: GlcNAc(a1-4)Gal(b1-4)GlcNAc(b1-3)Gal(b1-4)Glc
In short: as §1

[16] = target: GlcNAc(b1-2)Man(a1-3)[GlcNAc(b1-4)][GlcNAc(b1-2)Man(a1-6)]Man(b1-4)GlcNAc(b1-4)[Fuc(a1-6)]GlcNAc
In short: as §1

[17] = target: GlcNAc(b1-2)[GlcNAc(b1-4)]Man(a1-3)[GlcNAc(b1-4)][GlcNAc(b1-2)Man(a1-6)]Man(b1-4)GlcNAc(b1-4)GlcNAc
In short: as §1

[18] = target: GlcNAc(b1-2)[GlcNAc(b1-4)]Man(a1-3)[GlcNAc(b1-4)][GlcNAc(b1-2)[GlcNAc(b1-6)]Man(a1-6)]Man(b1-4)GlcNAc(b1-4)GlcNAc
In short: as §1

[19] = target: GlcNAc(b1-3)Gal(b1-4)GlcNAc(b1-2)Man(a1-3)[GlcNAc(b1-3)Gal(b1-4)GlcNAc(b1-2)Man(a1-6)]Man(b1-4)GlcNAc(b1-4)[Fuc(a1-6)]GlcNAc
In short: as §1

[20] = target: GlcNAc(b1-3)Gal(b1-4)GlcNAc(b1-3)[GlcNAc(b1-3)Gal(b1-4)GlcNAc(b1-3)]GalNAc
In short: as §1

GlcNAc(b1-3)Man = target: GlcNAc(b1-3)Man
In short: as §1

[21] = target: GlcNAc(b1-4)GlcNAc(b1-4)GlcNAc(b1-4)GlcNAc(b1-4)GlcNAc
In short: as §1

[22] = target: Man(a1-2)Man(a1-2)Man(a1-3)Man
In short: as §1

[23] = target: Neu5Ac(a2-3)Gal(b1-3)GalNAc
In short: as §1

Neu5Ac(a2-3)Gal(b1-4)Glc = target: Neu5Ac(a2-3)Gal(b1-4)Glc
In short: as §1

[24] = target: Neu5Ac(a2-3)Gal(b1-4)GlcNAc(b1-3)Gal(b1-3)GlcNAc
In short: as §1

[25] = target: Neu5Ac(a2-3)Gal(b1-4)GlcNAc(b1-3)Gal(b1-4)GlcNAc(b1-3)GalNAc
In short: as §1

[26] = target: Neu5Ac(a2-3)Gal(b1-4)[Fuc(a1-3)]GlcNAc(b1-3)GalNAc
In short: as §1

Neu5Ac(a2-3)GalNAc = target: Neu5Ac(a2-3)GalNAc
In short: as §1

Neu5Ac(a2-6)GalNAc = target: Neu5Ac(a2-6)GalNAc
In short: as §1

[27] = target: Neu5Ac(a2-8)Neu5Ac(a2-3)[Gal(b1-3)GalNAc(b1-4)]Gal(b1-4)Glc
In short: as §1

[28] = target: Neu5Ac(a2-8)Neu5Gc(a2-3)Gal(b1-4)GlcNAc
In short: as §1

[29] = target: Neu5Gc(a2-3)Gal(b1-3)[Fuc(a1-4)]GlcNAc
In short: as §1

B1: SP15308A-bot-339-19-339 (Bacteroides ovatus) (protein)
chain: ACNNEWEDEQYEQYISFKSPIPAGGEGVTDIYVRYKEDGKVTYRLPIVVSGSTTNTLDREVHIAVDKDTLETLNIERFSIHRPGLWYTALEEDKYDFPKTVHISAGSSVEQLNIDFNLQGIDMLEKWVLPLTIVDDPSYNYKSHPRKNYAKALLRVIPFNNYSGSYTSSAMKVYTYINGKPDTNARTANKRTGYVINDNTVFFYAGLISEDLDKEVREKYKINVHFNEDGTLHMEQGDPTNKMKFELIGTPTYSKTSVMDATRPYLERRYVQIMFEYDFEDFSYGGNGVDVIPIKYKVEGSMTLQRNINTQIPDEDQQIEW
- glycan array binding signal (z-score) [1]: 0.285
- glycan array binding signal (z-score) [2]: -0.461
- glycan array binding signal (z-score) [3]: 8.34
- glycan array binding signal (z-score) [4]: 0.521
- glycan array binding signal (z-score) [5]: 0.178
- glycan array binding signal (z-score) [6]: 0.187
- glycan array binding signal (z-score) (Fuc(a1-4)GlcNAc): 19.1
- glycan array binding signal (z-score) [7]: 1.28
- glycan array binding signal (z-score) (Gal(a1-4)Gal(b1-4)GlcNAc): 0.261
- glycan array binding signal (z-score) (Gal(a1-6)Glc): 0.432
- glycan array binding signal (z-score) (Gal(b1-2)Gal): 0.055
- glycan array binding signal (z-score) (Gal(b1-3)GlcNAc): 0.061
- glycan array binding signal (z-score) [8]: 0.217
- glycan array binding signal (z-score) (Gal(b1-3)GlcNAc(b1-2)Man): 2.76
- glycan array binding signal (z-score) [9]: -0.437
- glycan array binding signal (z-score) [10]: 0.029
- glycan array binding signal (z-score) [11]: -0.304
- glycan array binding signal (z-score) [12]: 2.77
- glycan array binding signal (z-score) [13]: 0.968
- glycan array binding signal (z-score) (Gal3S(b1-3)GalNAc): 0.97
- glycan array binding signal (z-score) (Gal3S(b1-4)Glc): 0.257
- glycan array binding signal (z-score) (Gal3S4S(b1-4)GlcNAc): 0.201
- glycan array binding signal (z-score) (GalNAc(a1-3)GalNAc): 1.35
- glycan array binding signal (z-score) (GalNAc(b1-4)GlcNAc): 1.18
- glycan array binding signal (z-score) [14]: 1.54
- glycan array binding signal (z-score) (GlcA(b1-3)GlcNAc): -0.486
- glycan array binding signal (z-score) [15]: 0.185
- glycan array binding signal (z-score) [16]: -0.474
- glycan array binding signal (z-score) [17]: 1.11
- glycan array binding signal (z-score) [18]: -0.391
- glycan array binding signal (z-score) [19]: 0.083
- glycan array binding signal (z-score) [20]: 0.148
- glycan array binding signal (z-score) (GlcNAc(b1-3)Man): -0.188
- glycan array binding signal (z-score) [21]: -0.452
- glycan array binding signal (z-score) [22]: -0.468
- glycan array binding signal (z-score) [23]: 1.94
- glycan array binding signal (z-score) (Neu5Ac(a2-3)Gal(b1-4)Glc): 0.997
- glycan array binding signal (z-score) [24]: 0.117
- glycan array binding signal (z-score) [25]: -0.51
- glycan array binding signal (z-score) [26]: 1.76
- glycan array binding signal (z-score) (Neu5Ac(a2-3)GalNAc): 0.234
- glycan array binding signal (z-score) (Neu5Ac(a2-6)GalNAc): -0.36
- glycan array binding signal (z-score) [27]: -0.083
- glycan array binding signal (z-score) [28]: -0.21
- glycan array binding signal (z-score) [29]: -0.412
